Experimental data as given in PubChem BioAssay AID1159580 (chemical genetic matrix, 2015).
The whole screen tested about 5,500 compounds, of which about 2,000 (36%) were called active. Another 18% or so got no clear call; they are omitted. No stated cut-off is given here; in the data, active means normalized growth mostly below about 0.91 (no sharp cut-off); inconclusive means no clear call, values can overlap the other calls; inactive means mostly above about 0.92. Some of the results follow.

Experiment: chemical genetic growth profiling, strain panel (AID 1159580);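 further: tested at 20 µM; growth read once vehicle control cultures reached saturation at 30 °C; 1 = growth at the plate median or of vehicle wells; lower values mean less growth of the strain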
Conditions: growth OD

Measured: normalized growth

O=C1c2ccccc2C(=O)c2c1ccc(O)c2O
inactive: S. cerevisiae deletion strains, locus YKL009W, strain mrt4, hits give low values 0.907 | S. cerevisiae deletion strains, locus YOL012C, strain htz1 0.219
active: S. cerevisiae deletion strains, locus YJL187C, strain SWE1, hits give low values 0.524 | S. cerevisiae deletion strains, locus YJR066W, strain TOR1, hits give low values 0.565 | S. cerevisiae deletion strains, locus YKL068W, hits give low values 0.854 | S. cerevisiae deletion strains, locus YKL085W, strain MDH1 (second series), hits give low values 0.868 | S. cerevisiae deletion strains, locus YKL085W, strain MDH1, hits give low values 0.868 | S. cerevisiae deletion strains, locus YKL160W, strain elf1, hits give low values 0.568 | S. cerevisiae deletion strains, locus YKL190W, strain CNB1, hits give low values 0.286 | S. cerevisiae deletion strains, locus YKR001C, strain vps1, hits give low values 0.26 | S. cerevisiae deletion strains, locus YKR026C, strain gcn3, hits give low values 0.744 | S. cerevisiae deletion strains, locus YKR091W, strain srl3, hits give low values 0.714 | S. cerevisiae deletion strains, locus YLL001W, strain dnm1, hits give low values 0.492 | S. cerevisiae deletion strains, locus YLL026W, hits give low values 0.576 | S. cerevisiae deletion strains, locus YLL041C, strain sdh2, hits give low values 0.733 | S. cerevisiae deletion strains, locus YLR027C, strain aat2, hits give low values 0.578 | S. cerevisiae deletion strains, locus YLR039C, strain RIC1, hits give low values 0.149 | S. cerevisiae deletion strains, locus YLR058C, strain SHM2, hits give low values 0.203 | S. cerevisiae deletion strains, locus YLR102C, strain apc9, hits give low values 0.516 | S. cerevisiae deletion strains, locus YLR113W, strain HOG1, hits give low values 0.56 | S. cerevisiae deletion strains, locus YLR221C, strain rsa3, hits give low values 0.538 | S. cerevisiae deletion strains, locus YLR258W, strain gsy2, hits give low values 0.58 | S. cerevisiae deletion strains, locus YLR262C, strain YPT6 (second series), hits give low values 0.201 | S. cerevisiae deletion strains, locus YLR268W, strain sec22, hits give low values 0.194 | S. cerevisiae deletion strains, locus YLR320W, strain mms22, hits give low values 0.374 | S. cerevisiae deletion strains, locus YLR342W, strain FKS1, hits give low values 0.453 | S. cerevisiae deletion strains, locus YLR357W, strain rsc2, hits give low values 0.579 | S. cerevisiae deletion strains, locus YLR370C, strain arc18, hits give low values 0.539 | S. cerevisiae deletion strains, locus YLR371W, strain rom2, hits give low values 0.316 | S. cerevisiae deletion strains, locus YLR384C, strain iki3, hits give low values 0.574 | S. cerevisiae deletion strains, locus YLR418C, strain cdc73, hits give low values 0.225 | S. cerevisiae deletion strains, locus YML016C, strain PPZ1, hits give low values 0.195 | S. cerevisiae deletion strains, locus YML032C, strain rad52, hits give low values 0.487 | S. cerevisiae deletion strains, locus YML120C, strain ndi1, hits give low values 0.602 | S. cerevisiae deletion strains, locus YML124C, strain tub3, hits give low values 0.547 | S. cerevisiae deletion strains, locus YMR058W, strain fet3, hits give low values 0.444 | S. cerevisiae deletion strains, locus YMR078C, strain ctf18, hits give low values 0.455 | S. cerevisiae deletion strains, locus YMR125W, strain sto1, hits give low values 0.773 | S. cerevisiae deletion strains, locus YMR129W, hits give low values 0.69 | S. cerevisiae deletion strains, locus YMR205C, strain PFK2, hits give low values 0.423 | S. cerevisiae deletion strains, locus YMR223W, strain ubp8, hits give low values 0.408 | S. cerevisiae deletion strains, locus YMR231W, strain pep5, hits give low values 0.641 | S. cerevisiae deletion strains, locus YMR263W, strain SAP30, hits give low values 0.295 | S. cerevisiae deletion strains, locus YMR307W, strain GAS1, hits give low values 0.167 | S. cerevisiae deletion strains, locus YNL067W, strain RPL9B, hits give low values 0.324 | S. cerevisiae deletion strains, locus YNL071W, strain lat1, hits give low values 0.386 | S. cerevisiae deletion strains, locus YNL128W, strain TEP1, hits give low values 0.216 | S. cerevisiae deletion strains, locus YNL153C, strain GIM3, hits give low values 0.28 | S. cerevisiae deletion strains, locus YNL183C, strain NPR1, hits give low values 0.596 | S. cerevisiae deletion strains, locus YNL209W, strain ssb2, hits give low values 0.265 | S. cerevisiae deletion strains, locus YNL233W, strain BNI4, hits give low values 0.246 | S. cerevisiae deletion strains, locus YNL248C, strain rpa49, hits give low values 0.458 | S. cerevisiae deletion strains, locus YNL250W, strain rad50, hits give low values 0.895 | S. cerevisiae deletion strains, locus YNL271C, strain bni1, hits give low values 0.828 | S. cerevisiae deletion strains, locus YNL298W, strain CLA4, hits give low values 0.775 | S. cerevisiae deletion strains, locus YNL307C, strain MCK1, hits give low values 0.188 | S. cerevisiae deletion strains, locus YNL322C, strain KRE1 (second series), hits give low values 0.726 | S. cerevisiae deletion strains, locus YNR049C, strain mso1, hits give low values 0.659 | S. cerevisiae deletion strains, locus YNR052C, strain pop2, hits give low values 0.218 | S. cerevisiae deletion strains, locus YOL147C, strain pex11, hits give low values 0.362 | S. cerevisiae deletion strains, locus YOR001W, strain rrp6, hits give low values 0.608 | S. cerevisiae deletion strains, locus YOR061W, strain CKA2, hits give low values 0.237 | S. cerevisiae deletion strains, locus YOR069W, strain VPS5, hits give low values 0.314 | S. cerevisiae deletion strains, locus YOR070C, strain gyp1, hits give low values 0.496 | S. cerevisiae deletion strains, locus YOR080W, strain dia2, hits give low values 0.638 | S. cerevisiae deletion strains, locus YOR083W, strain WHI5, hits give low values 0.475 | S. cerevisiae deletion strains, locus YOR106W, strain vam3, hits give low values 0.302 | S. cerevisiae deletion strains, locus YOR136W, strain idh2, hits give low values 0.433 | S. cerevisiae deletion strains, locus YOR144C, strain elg1, hits give low values 0.561 | S. cerevisiae deletion strains, locus YOR184W, strain ser1, hits give low values 0.209 | S. cerevisiae deletion strains, locus YOR231W, strain MKK1, hits give low values 0.707 | S. cerevisiae deletion strains, locus YOR265W, strain rbl2, hits give low values 0.503 | S. cerevisiae deletion strains, locus YOR270C, strain vph1, hits give low values 0.278 | S. cerevisiae deletion strains, locus YOR290C, strain snf2, hits give low values 0.41 | S. cerevisiae deletion strains, locus YOR316C, strain cot1, hits give low values 0.474 | S. cerevisiae deletion strains, locus YPL051W, strain arl3, hits give low values 0.295 | S. cerevisiae deletion strains, locus YPL078C, strain atp4, hits give low values 0.471 | S. cerevisiae deletion strains, locus YPL106C, strain sse1, hits give low values 0.502 | S. cerevisiae deletion strains, locus YPL240C, strain hsp82, hits give low values 0.613 | S. cerevisiae deletion strains, locus YPL256C, strain CLN2, hits give low values 0.749 | S. cerevisiae deletion strains, locus YPR119W, strain clb2, hits give low values 0.558 | S. cerevisiae deletion strains, locus YPR141C, strain kar3, hits give low values 0.854 | S. cerevisiae deletion strains, locus YPR163C, strain tif3, hits give low values 0.214 | S. cerevisiae deletion strains, locus YPR167C, strain met16, hits give low values 0.377 | S. cerevisiae deletion strains, strain wtn01, hits give low values 0.295 | S. cerevisiae strains, strain wild type, hits give low values 0.166
